Here are results for 25 compounds from PubChem BioAssay (NCATS).

SMILES strings stand for the structures. Inconclusive results are not listed. A number with no mark means an inactive call. Calls of active or inactive are those of the source. Unless noted, the call rests on the fitted dose curve; in most records, active means well fitted inhibition curve with a large enough effect; inconclusive means small, poorly fitted or top-dose-only effect; inactive means flat fitted curve, though single readings scatter.

Sequence of Calcium and integrin-binding protein 1 (Homo sapiens) (Q99828 whole entry, looked up): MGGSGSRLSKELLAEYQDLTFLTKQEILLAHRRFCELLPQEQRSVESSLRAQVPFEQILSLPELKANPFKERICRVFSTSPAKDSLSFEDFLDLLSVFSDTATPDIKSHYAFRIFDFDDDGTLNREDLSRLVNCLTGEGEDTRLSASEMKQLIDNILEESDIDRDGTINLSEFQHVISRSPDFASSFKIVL

Test system in one test: not listed separately
Nature of the test: Confirmatory qHTS for VERO E6 Cytotoxicity Assay: Counterscreen for SARS-CoV-2 CPE Assay (AID 1508605; calls by dose curve; further: nearly all actives have a fitted effect of over 60% in size; further: potency means the concentration at half of the fitted maximal effect; on activity change, negative = cytotoxic: on the % scale 0 is the no-effect control and ±100 the full control effect). The conditions noted are these: cell viability luminescence; series mostly up to 20 µM; activity change, negative = cytotoxic: at the top concentration. In general terms: Quantitative high-throughput screening tests each substance at several concentrations.
With `O=C(c1ccc(Nc2nccc(-c3cc4ccccc4s3)n2)cc1)N1CCC(N2CCCC2)CC1`, the Potency was 10 µM (active).

On to `CCCCCCCc1ccc(CCc2cccc(O)c2C(=O)O)cc1`, for which the “activity change, negative = cytotoxic” value was -23.4%.

On to `CN(C)c1ccc(C2Nc3ccc4ccccc4c3C3=C2C(=O)CC(C)(C)C3)cc1Br` (stereo not drawn), for which the “activity change, negative = cytotoxic” value was -9.02%.

As for `CCN(CC)CCCCNc1nc2cc(Cl)c(Cl)cc2nc1-c1ccc(-c2cccs2)s1`, the Potency was 10 µM (active).

Regarding `Nc1ccc(C(=O)c2cc3c(ccc4ccccc43)[nH]2)cc1`, the Potency was 14.1 µM (active).

As for `COc1cccc2c1CCCC2CCCN1CCN(C2CCCCC2)CC1` (stereo not drawn), the “activity change, negative = cytotoxic” value is -20.2%.

With `COc1c(C)cnc(Cn2cnc3c(Cl)nc(N)nc32)c1C`, the “activity change, negative = cytotoxic” value is -24.7%.

Test system in the next test: not listed separately
Put plainly: Confirmatory qHTS for activators (rescue) of SARS-CoV-2 Cytopathic Effect (CPE) (AID 1508606; calls by dose curve; further: nearly all actives have a fitted effect of over 70% in size; further: potency means the concentration at half of the fitted maximal effect; on CPE rescue (activation): 0% is about no effect). The note with it: Vero E6 SARS-CoV-2 CPE rescue, viability luminescence; series mostly up to 20 µM; CPE rescue (activation): at the top concentration.
As for `O=C(c1ccc(Nc2nccc(-c3cc4ccccc4s3)n2)cc1)N1CCC(N2CCCC2)CC1`, the Potency is 3.55 µM (active).

For `CN(C)c1ccc(C2Nc3ccc4ccccc4c3C3=C2C(=O)CC(C)(C)C3)cc1Br` (stereo not drawn), the “CPE rescue (activation)” value is -0.826%.

`COc1cccc2c1CCCC2CCCN1CCN(C2CCCCC2)CC1` (stereo not drawn): the Potency is 11.2 µM (active).

As for `S=C(NCc1ccc2c(c1)OCO2)N1CCN(c2ncnc3c2oc2ccccc23)CC1`, the Potency is 3.55 µM (active).

The next test addresses Calcium and integrin-binding protein 1 (Homo sapiens) (UniProt Q99828). Nature of the test: Primary qHTS for Identification of Calcium Integrin Binding Protein 1 (CIB1) Competitor (AID 1508620).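 Further: GST tagged CIB1 binding a fluorescein labelled alphaIIb integrin peptide tracer; top concentration of the series differs between compounds; on the % scale 0 is the no-effect control and ±100 the full control effect.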 The note with it: CIB1-GST / FITC-alphaIIb peptide fluorescence polarization; series mostly up to 57.7 µM; activity change, negative = inhibition: at the top concentration. An outline of the steps: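 CIB1-GST (1 uM final) and compound incubated 15 min at room temperature before adding FITC-alphaIIb peptide tracer (100 nM final). Competition for binding read by fluorescence polarization (ex 480, em 540) after another 15 min at room temperature.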
For `Cc1nc(-c2ccc(-c3ccc(C(=O)N4CCc5cc6c(cc54)C4(CCN(C)CC4)CO6)cc3)c(C)c2)no1`, the “activity change, negative = inhibition” value is -5.07%.

In the case of `C[C@H]([C@H](O)CCC(C)(C)O)[C@H]1CC[C@@]2(O)C3=CC(=O)[C@@H]4C[C@@H](O)[C@@H](O)C[C@]4(C)[C@@H]3CC[C@]12C`, the “activity change, negative = inhibition” value is -1.08%.

In the case of `CC[C@H]1C=CC=CC[C@@H](C)[C@H](O)[C@@](C)(O)C(=O)[C@@H](C)[C@H](O)[C@@H](C)C(=O)[C@@H](C)[C@H](O)[C@@H](C)C=CC(=O)O[C@@H]2[C@@H](C)[C@H](CC1)O[C@]1(CC[C@H](C)[C@H](C[C@@H](C)O)O1)[C@H]2C`, the “activity change, negative = inhibition” value was -3.43%.

As for `O=C1CCC[C@@H]2[C@H]3CCCN4CCC[C@@H](CN12)[C@@H]34`, the “activity change, negative = inhibition” value is 7.64%.

For `N=c1c2c(-c3ccccc3)c(-c3ccccc3)n(Cc3ccccc3)c2ncn1C1CCC(O)CC1` (stereo not drawn), the “activity change, negative = inhibition” value was -0.828%.

Regarding `C[C@@H]1CC[C@@]2(OC1)O[C@H]1C[C@H]3[C@@H]4CC=C5C[C@@H](O[C@@H]6O[C@H](CO)[C@@H](O[C@@H]7O[C@@H](C)[C@H](O)[C@@H](O)[C@@H]7O)[C@H](O)[C@@H]6O[C@@H]6O[C@@H](C)[C@H](O)[C@@H](O)[C@@H]6O)CC[C@]5(C)[C@@H]4CC[C@]3(C)[C@@H]1[C@H]2C`, the “activity change, negative = inhibition” value was 4.92%.

With `CC(=CCCC1=CCC(C2=CC(=O)OC2O)OC1O)CCC1=C(C)CCCC1(C)C` (stereo not drawn), the “activity change, negative = inhibition” value is -1.72%.

Turning to `Cc1c(C(=O)Nc2cccc(C(F)(F)F)c2)cc(-c2ccccc2)n1CCCN1CCOCC1`, the result was inactive.

For the compound `O=C(Oc1ccc([N+](=O)[O-])cc1)N1CCN(Cc2cccc(Oc3ccccc3)c2)CC1`, the result was inactive.

For `C[C@@H]1O[C@@H](O[C@@H]2C=C3CC[C@@H]4[C@@H](CC[C@]5(C)[C@H](c6ccc(=O)oc6)CC[C@@]45O)[C@@]3(C)CC2)[C@H](O)[C@H](O)[C@H]1O`, the “activity change, negative = inhibition” value is 0.817%.

On to `O=[N+]([O-])c1ncc[nH]1`, for which the “activity change, negative = inhibition” value is 0.354%.

Regarding `CC(=O)O[C@@]12CO[C@H]1C[C@H](O)[C@@]1(C)C(=O)[C@H](O)C3=C(C)[C@@H](O)C[C@@](O)([C@@H](OC(=O)c4ccccc4)[C@@H]21)C3(C)C`, the “activity change, negative = inhibition” value is -1.47%.

As for `C=C1C[C@H]2[C@H]3CCC(=O)[C@@]3(C)CC[C@@H]2[C@@]2(C)C=CC(=O)C=C12`, the “activity change, negative = inhibition” value is -8.42%.

Take `CC[C@@H]1[C@@H](C)O[C@@](O)([C@@H](C)[C@H](O)[C@H](C)[C@H]2OC(=O)C=CC=C[C@@H](C)[C@@H]([C@@H](C)[C@@H](O)[C@H](C)[C@@]3(O)C[C@H](O[C@H]4C[C@H](O)[C@H](O)[C@H](C)O4)[C@H](CC)[C@@H](C)O3)OC(=O)C=CC=C[C@@H]2C)C[C@H]1O[C@H]1C[C@H](O)[C@H](O)[C@H](C)O1`: the “activity change, negative = inhibition” value was 1.2%.

As for `CC=C(C)C(=O)N[C@@H](c1ccccc1)[C@@H](O)C(=O)O[C@H]1C[C@@]2(O)[C@@H](OC(=O)c3ccccc3)[C@@H]3[C@]4(OC(C)=O)CO[C@@H]4C[C@H](O)[C@@]3(C)C(=O)[C@H](OC(C)=O)C(=C1C)C2(C)C`, the “activity change, negative = inhibition” value was -1.08%.

For `CCOC(=O)c1c(C(C#N)=CN)c2ccc(Cl)c(Cl)c2n1C`, the “activity change, negative = inhibition” value was 0.471%.

Regarding `Cc1c(N)nc([C@H](CC(N)=O)NC[C@@H](N)C(N)=O)nc1C(=O)N[C@H](C(=O)N[C@@H](C)[C@H](O)[C@@H](C)C(=O)N[C@@H](C(=O)NCCc1nc(-c2nc(C(=O)NCCC[S+](C)C)cs2)cs1)[C@@H](C)O)C(O[C@H]1O[C@H](CO)[C@H](O)[C@@H](O)[C@@H]1O[C@H]1O[C@H](CO)[C@@H](O)[C@H](OC(N)=O)[C@H]1O)c1cnc[nH]1` (stereo partly drawn), the “activity change, negative = inhibition” value is -0.483%.
